Results filed as inconclusive are left out. Some structures have more than one record in an assay (separate samples or runs), and their calls can disagree. Calls of active or inactive are those of the source. Calls come from the whole dose curve; as a rule, active = well fitted curve in the direction sought with a large enough effect; inconclusive = small, poorly fitted or top-dose-only effect, or another doubt; inactive = no such curve, though single readings can be large; an effect the other way counts as inactive or inconclusive.
Target: Cytochrome P450 2C9 (Homo sapiens) (UniProt P11712)
Sequence (P11712 whole entry, looked up): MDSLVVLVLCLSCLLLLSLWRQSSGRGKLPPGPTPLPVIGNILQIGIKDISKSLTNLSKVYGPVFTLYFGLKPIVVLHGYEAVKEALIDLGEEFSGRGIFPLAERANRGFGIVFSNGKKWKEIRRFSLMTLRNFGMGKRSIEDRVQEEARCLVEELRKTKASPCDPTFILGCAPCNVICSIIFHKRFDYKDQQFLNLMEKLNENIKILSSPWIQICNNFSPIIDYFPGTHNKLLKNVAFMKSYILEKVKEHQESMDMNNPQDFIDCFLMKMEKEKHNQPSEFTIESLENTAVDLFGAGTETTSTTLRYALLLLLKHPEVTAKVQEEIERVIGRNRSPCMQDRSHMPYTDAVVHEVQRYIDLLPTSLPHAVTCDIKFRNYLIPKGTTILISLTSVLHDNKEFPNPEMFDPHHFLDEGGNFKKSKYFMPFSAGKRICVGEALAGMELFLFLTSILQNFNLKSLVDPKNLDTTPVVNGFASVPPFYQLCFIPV
Test: qHTS Assay for Inhibitors and Substrates of Cytochrome P450 2C9 (AID 883); note: nearly all actives have a fitted effect of over 60% in size; note: potency is the fitted concentration of half-maximal effect; for activity change, negative = inhibition: % is set by controls: 0 for no effect and ±100 for the full control effect
Settings: recombinant CYP2C9, luciferin-H luminescence, 60 min; series mostly up to 57.1 µM; activity change, negative = inhibition: at the top concentration
Outline: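 10nM CYP2C9 + 100uM Luciferin-H (=KM), 25mM KPO4; cpd 10 min 37C; NADPH regen, 60 min 37C; stop/detect with P450 Glo-Buffer 20 min; luminescence. Norm. to 57uM sulphaphenazole as full inhibition.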
For `COc1ccc(Cc2nccc3cc(OC)c(OC)cc23)cc1OC`, the Potency was 12.6 µM (active).
For `COc1cc2c(c(OC)c1OC)-c1ccc(OC)c(=O)cc1[C@@H](NC(C)=O)CC2`, the Potency was 3.16 µM (active).
In the case of `CCCN(CCC)CCc1cccc2c1CC(=O)N2`, the “activity change, negative = inhibition” value is reported as 50.3% (inactive).

Target: Cytochrome P450 3A4 (Homo sapiens) (UniProt P08684)
Sequence (P08684 whole entry, looked up): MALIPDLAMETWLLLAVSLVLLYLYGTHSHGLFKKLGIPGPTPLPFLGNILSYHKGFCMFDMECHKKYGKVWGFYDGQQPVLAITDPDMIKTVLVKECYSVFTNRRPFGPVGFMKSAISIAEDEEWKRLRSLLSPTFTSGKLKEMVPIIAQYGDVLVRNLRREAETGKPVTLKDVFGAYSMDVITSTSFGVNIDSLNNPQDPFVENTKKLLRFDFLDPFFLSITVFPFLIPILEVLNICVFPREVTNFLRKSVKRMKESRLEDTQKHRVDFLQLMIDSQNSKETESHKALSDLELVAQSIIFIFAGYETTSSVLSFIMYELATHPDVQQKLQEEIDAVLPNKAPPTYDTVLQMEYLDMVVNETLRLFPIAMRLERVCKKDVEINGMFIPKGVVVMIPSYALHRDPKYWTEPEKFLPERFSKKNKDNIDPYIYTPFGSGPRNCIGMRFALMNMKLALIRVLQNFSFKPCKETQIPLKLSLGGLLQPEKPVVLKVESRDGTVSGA
Test: qHTS Assay for Inhibitors and Substrates of Cytochrome P450 3A4 (AID 884); note: nearly all actives have a fitted effect of over 50% in size; note: potency is the fitted concentration of half-maximal effect; for activity change, negative = inhibition: % is set by controls: 0 for no effect and ±100 for the full control effect
Settings: recombinant CYP3A4, Luciferin-PPXE luminescence; series mostly up to 57.1 µM; activity change, negative = inhibition: at the top concentration
Outline: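 Luminescent readout of luciferin produced by CYP3A4 (20 nM) dealkylation of Luciferin-PPXE, 25 uM (its KM). NADPH-driven reaction ran 60 min at RT after 10 min compound preincubation; data scaled to 57 uM ketoconazole as 100% inhibition.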
In the case of `COc1ccc(C(CN(C)C)C2(O)CCCCC2)cc1` (stereo unspecified), the “activity change, negative = inhibition” value is reported as -0.142% (inactive).
For `O=C(O)c1ccc2[nH]cc(CCCCN3CC=C(c4ccccc4)CC3)c2c1`, the “activity change, negative = inhibition” value was -11.7% (inactive).
In the case of `CCC1(C2=NCCN2)Cc2ccccc2O1` (stereo unspecified), the “activity change, negative = inhibition” value is reported as -1.48% (inactive).
For `CC(C)=CC1C(C(=O)OCc2cccc(Oc3ccccc3)c2)C1(C)C` (stereo unspecified), the “activity change, negative = inhibition” value was -8.16% (inactive).
With `CC[N+]1(C)CCCC(OC(=O)C(O)(c2ccccc2)c2ccccc2)C1` (stereo unspecified) the “activity change, negative = inhibition” value was -10.8% (inactive).
With `NCCc1cc(O)c(O)cc1O` the “activity change, negative = inhibition” value was -12.1% (inactive).
For `CC(CCc1ccccc1)NC(C)C(O)c1ccc(O)cc1` (stereo unspecified), the “activity change, negative = inhibition” value was 13.4% (inactive).
With `O=[N+]([O-])c1cc([As](=O)(O)O)ccc1O` the “activity change, negative = inhibition” value was 0.785% (inactive).
In the case of `CC(=O)Nc1cc([As](=O)(O)O)ccc1O`, the “activity change, negative = inhibition” value is reported as -0.352% (inactive).
In the case of `Cc1cc(SCc2sc(-c3ccc(C(F)(F)F)c(F)c3)nc2C)ccc1OCC(=O)O`, the Potency is reported as 7.94 µM (active).

Target: Cytochrome P450 3A4 (Homo sapiens) (UniProt P08684)
Test: qHTS Assay for Activators of Cytochrome P450 3A4 (AID 885); note: nearly all actives have a fitted effect of over 65% in size
Settings: recombinant CYP3A4, Luciferin-PPXE luminescence, 60 min; series mostly up to 57.1 µM; activity change, positive = activation: at the top concentration
Outline: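 Using 20nM recombinant human CYP3A4 in potassium phosphate (200mM), substrate Luciferin-PPXE at 25uM, luminescent luciferin detection followed a 60-min RT NADPH reaction; data scaled to 57 uM ketoconazole.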
For `CC(C)CC(N(C)C)C1(c2ccc(Cl)cc2)CCC1` (stereo unspecified), the “activity change, positive = activation” value was -104% (inactive).
In the case of `COc1ccc(Cc2nccc3cc(OC)c(OC)cc23)cc1OC`, the outcome is reported as “inactive”.
In the case of `CCC1C(=O)OCC1Cc1cncn1C` (stereo unspecified), the “activity change, positive = activation” value is reported as -66% (inactive).
With `CC(C)(C)NCC(O)c1cc(Cl)c(N)c(Cl)c1` (stereo unspecified) the “activity change, positive = activation” value was -60.4% (inactive).
For `Cc1cc(SCc2sc(-c3ccc(C(F)(F)F)c(F)c3)nc2C)ccc1OCC(=O)O`, the “activity change, positive = activation” value was -63.5% (inactive).

Target: Cytochrome P450 2D6 (Homo sapiens) (UniProt P10635)
Sequence (P10635 whole entry, looked up): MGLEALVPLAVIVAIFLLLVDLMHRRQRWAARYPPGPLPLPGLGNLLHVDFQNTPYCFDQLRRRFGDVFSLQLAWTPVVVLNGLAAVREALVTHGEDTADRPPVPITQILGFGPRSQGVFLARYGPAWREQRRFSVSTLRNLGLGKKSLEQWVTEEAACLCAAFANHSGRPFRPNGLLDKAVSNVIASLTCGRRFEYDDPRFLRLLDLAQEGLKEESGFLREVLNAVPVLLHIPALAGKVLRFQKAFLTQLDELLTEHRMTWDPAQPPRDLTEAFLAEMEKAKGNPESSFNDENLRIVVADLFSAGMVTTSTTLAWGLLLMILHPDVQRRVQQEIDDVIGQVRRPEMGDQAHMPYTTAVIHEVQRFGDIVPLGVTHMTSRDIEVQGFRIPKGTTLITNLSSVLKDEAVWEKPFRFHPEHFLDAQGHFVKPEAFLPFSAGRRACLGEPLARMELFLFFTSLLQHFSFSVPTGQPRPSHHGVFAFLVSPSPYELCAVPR
Test: qHTS Assay for Inhibitors and Substrates of Cytochrome P450 2D6 (AID 891); note: potency is the fitted concentration of half-maximal effect; nearly all actives have a fitted effect of over 60% in size
Settings: recombinant CYP2D6, luciferin-ME EGE luminescence; series mostly up to 57.1 µM; activity change, negative = inhibition: at the top concentration
Outline: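 Luminescent read-out of luciferin formed by 5 nM human CYP2D6 demethylating 30 uM Luciferin-ME EGE (Km level) over 60 min at room temperature after NADPH regeneration addition. Data normalized to full inhibition by 1.43 uM quinidine.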
With `CN(C)CCC=C1c2ccccc2CCc2ccccc21` the Potency was 7.94 µM (active).
For `COc1ccc(Cc2nccc3cc(OC)c(OC)cc23)cc1OC`, the Potency was 12.6 µM (active).
For `COc1cc2c(c(OC)c1OC)-c1ccc(OC)c(=O)cc1[C@@H](NC(C)=O)CC2`, the Potency was 0.794 µM (active).
For `Cc1c(OCC(F)(F)F)ccnc1CS(=O)c1nc2ccccc2[nH]1` (stereo unspecified), the Potency was 31.6 µM (active).
For `Cc1nc2n(c(=O)c1CCN1CCC(c3noc4cc(F)ccc34)CC1)CCCC2`, the Potency was 3.16 µM (active).
With `CCCN(CCC)CCc1cccc2c1CC(=O)N2` the Potency was 3.16 µM (active).

Target: Cytochrome P450 2C19 (Homo sapiens) (UniProt P33261)
Sequence (P33261 whole entry, looked up): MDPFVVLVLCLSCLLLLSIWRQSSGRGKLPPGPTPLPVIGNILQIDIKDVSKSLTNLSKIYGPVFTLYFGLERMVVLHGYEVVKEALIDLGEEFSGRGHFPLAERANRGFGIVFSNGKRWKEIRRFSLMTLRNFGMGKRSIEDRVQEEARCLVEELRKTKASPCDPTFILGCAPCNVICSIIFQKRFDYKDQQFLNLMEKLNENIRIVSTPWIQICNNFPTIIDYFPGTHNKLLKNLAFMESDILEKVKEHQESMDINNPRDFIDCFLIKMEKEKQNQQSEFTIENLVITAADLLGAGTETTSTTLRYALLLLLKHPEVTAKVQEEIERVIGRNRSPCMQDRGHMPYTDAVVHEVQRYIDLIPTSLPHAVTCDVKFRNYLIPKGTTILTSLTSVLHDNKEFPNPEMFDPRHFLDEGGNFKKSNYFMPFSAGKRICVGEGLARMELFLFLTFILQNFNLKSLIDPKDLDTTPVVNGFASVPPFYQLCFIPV
Test: qHTS Assay for Inhibitors and Substrates of Cytochrome P450 2C19 (AID 899); note: nearly all actives have a fitted effect of over 60% in size; note: potency is the fitted concentration of half-maximal effect; for activity, negative = inhibition: % is set by controls: 0 for no effect and ±100 for the full control effect
Settings: recombinant CYP2C19, luciferin-H EGE luminescence; series mostly up to 57.1 µM; activity, negative = inhibition: at the top concentration
Outline: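 Luminescent read-out of luciferin formed from Luciferin-H EGE (10uM, equal to KM). Enzyme 5nM in 50mM KPO4; compound added, 10 min at 37C, then NADPH regenerating system for 60 min at 37C. Full inhibition defined by 57uM ketoconazole.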
With `COc1ccc(Cc2nccc3cc(OC)c(OC)cc23)cc1OC` the Potency was 5.01 µM (active).
With `CCOC(=O)c1ncn2c1CN(C)C(=O)c1cc(F)ccc1-2` the Potency was 1.58 µM (active).
In the case of `O=[N+]([O-])c1cc([As](=O)(O)O)ccc1O`, the “activity, negative = inhibition” value is reported as 55% [at 25.6 µM] (inactive).
For `CCCN(CCC)CCc1cccc2c1CC(=O)N2`, the “activity, negative = inhibition” value was 99.3% (inactive).
In the case of `C=C(C)[C@H]1Cc2c(ccc3c2O[C@@H]2COc4cc(OC)c(OC)cc4[C@@H]2C3=O)O1`, the Potency is reported as 1 µM (active).
With `CC(C)C(=O)Nc1ccc([N+](=O)[O-])c(C(F)(F)F)c1` the “activity, negative = inhibition” value was -43.7% (inactive).

Test system: not listed separately
Test: Confirmation and Secondary Assay for Modulators of Hemoglobin Beta Chain Splicing at IVS2 654 locus (AID 910);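 note: HeLa cells stably carrying EGFP split by mutant beta-globin IVS2-654 intron; % of control where 0% means no effect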
Settings: HeLa EGFP-654 splicing reporter, GFP fluorescence, 48 h; series mostly up to 46.1 µM; activation (splicing correction): at the top concentration
Outline: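 HeLa cells stably expressing EGFP interrupted by β-globin IVS2-654 intron, seeded overnight in Opti-MEM/2% FCS, then treated 2 days at 37 °C. Restored splicing read as total peak GFP intensity per well by laser scanning cytometry (488 nm excitation, 500–520 nm emission); 500 nM antisense PNA as control.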
In the case of `Cc1ccc(-c2nc3ccc(C)cn3c2CC(=O)N(C)C)cc1`, the “activation (splicing correction)” value is reported as -1.12% (inactive).
For `CC(C)CC(N(C)C)C1(c2ccc(Cl)cc2)CCC1` (stereo unspecified), the “activation (splicing correction)” value was 2.5% (inactive).
In the case of `COc1ccc(C(CN(C)C)C2(O)CCCCC2)cc1` (stereo unspecified), the “activation (splicing correction)” value is reported as 1.68% (inactive).
For `CCC(COC(=O)c1cc(OC)c(OC)c(OC)c1)(c1ccccc1)N(C)C` (stereo unspecified), the “activation (splicing correction)” value was 1.1% (inactive).
With `Cc1cccc(C)c1NC1=NCCCS1` the “activation (splicing correction)” value was -1.98% (inactive).
For `COc1ccc(Cc2nccc3cc(OC)c(OC)cc23)cc1OC`, the “activation (splicing correction)” value was -6.89% (inactive).
For `CCC1(C2=NCCN2)Cc2ccccc2O1` (stereo unspecified), the “activation (splicing correction)” value was -0.102% [at 38.3 µM] (inactive).
In the case of `CC(C)=CC1C(C(=O)OCc2cccc(Oc3ccccc3)c2)C1(C)C` (stereo unspecified), the “activation (splicing correction)” value is reported as 7.15% (inactive).
With `CC[N+]1(C)CCCC(OC(=O)C(O)(c2ccccc2)c2ccccc2)C1` (stereo unspecified) the “activation (splicing correction)” value was 7.68% (inactive).
With `Cc1ncc(CNC(=O)N(CCCl)N=O)c(N)n1` the “activation (splicing correction)” value was 2.68% (inactive).
For `NCCc1cc(O)c(O)cc1O`, the “activation (splicing correction)” value was -4.64% (inactive).
In the case of `CC(C)(C)NCC(O)c1cc(Cl)c(N)c(Cl)c1` (stereo unspecified), the “activation (splicing correction)” value is reported as 8.81% (inactive).
With `CC(CCc1ccccc1)NC(C)C(O)c1ccc(O)cc1` (stereo unspecified) the “activation (splicing correction)” value was 9.17% (inactive).
In the case of `CC(C)=CCOc1c2occc2cc2ccc(=O)oc12`, the “activation (splicing correction)” value is reported as -6.55% (inactive).
In the case of `O=[N+]([O-])c1cc([As](=O)(O)O)ccc1O`, the “activation (splicing correction)” value is reported as -2.25% (inactive).
In the case of `CC(=O)Nc1cc([As](=O)(O)O)ccc1O`, the “activation (splicing correction)” value is reported as 4.7% (inactive).
